PubChem BioAssay (NCI)
About 83,000 compounds went through this panel and 20% of them were active in at least one assay; those are over-represented in the sample as a whole.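 Compound tested at a single concentration for 48 hours in 96-well plates; a percent growth value below 10 was scored as active.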 Activity calls are given as the source filed them.

Test system: HL-60(TB) leukemia
Test: NCI-60 one-dose screen, 48 h (100 = growth as untreated, 0 = no growth, -100 = all killed)
Conditions: 10 µM unless noted

Structure (SMILES)	growth
O=C1/C(=C/c2ccc(Cl)cc2)CN(Cc2cn(CCNc3ccnc4cc(Cl)ccc34)nn2)C/C1=C\c1ccc(Cl)cc1	-51.5% (active)
Nc1c2ccccc2nc2ccccc12 (tested in a mixture with another compound)	26.8% (inactive)
Cc1nn(-c2ccccc2)c(Cl)c1/C=C(/NC(=O)c1ccccc1)c1nc2ccccc2[nH]1	85.5% (inactive)
O=C1/C(=C/c2ccccc2)COc2ccc(O)cc21	33.9% (inactive)
CSC1=Nc2c(c(C)c(-c3ccccc3)n2CCCC(=O)O)C2=NC(=O)C[C@H](C)N12	93.2% (inactive)
CN1C2CCC1/C(=C\c1ccc(Cl)cc1)C1=C2[C@@H](c2ccc(Cl)cc2)C(C#N)=C(N)O1 (stereo not given in full)	81.8% (inactive)
C#CCC1(c2ccc(F)c(F)c2)NS(=O)(=O)c2ccccc21 (stereo not given)	89.2% (inactive)
O=C(CCCNC(=O)c1nc(-c2ccccc2)n(-c2ccccc2)n1)NO	87.9% (inactive)
CC1(C)CCC(S(=O)(=O)c2ccc3c(c2)/C(=N\O)c2cc(S(=O)(=O)N4CCN(c5ccc(F)cc5O)CC4)ccc2-3)CC1	-70.7% (active)
COC(=O)c1cc(-c2ccc(Cl)c(Cl)c2)[nH]c(=O)c1C#N	101% (inactive)
Ic1ccccc1I	94.1% (inactive)
O=[N+]([O-])c1cccc(-c2nc(-c3ccc(Cl)cc3Cl)cn2-c2ccccc2)c1	35.3% (inactive)
O=C(Nc1cccc(C(F)(F)F)c1)Nc1ccc(OCc2nnc(-c3ccccc3)o2)c(F)c1	-4.69% (active)
O=C1OCc2cccc3cccc1c23	84.9% (inactive)
O=c1ccc(N=Nc2ccccc2)ccc1Cl	42.8% (inactive)
COc1cc(/C(C#N)=C/c2ccc3c(c2OC)OCO3)cc2c1OCO2	26.9% (inactive)
Fc1ccc(C(c2ccc(F)cc2)C(Cl)Cl)cc1	85.7% (inactive)
O=C1CCC(=O)N1C1CCCCC1	92.5% (inactive)
COc1ccc2[nH]c(-c3ccc(Cl)cc3)cc(=O)c2c1	75.7% (inactive)
COc1cc(/C=C2\COc3ccc(-c4ccccc4)cc3C2=O)cc(OC)c1	42.9% (inactive)

Structure (SMILES)	growth
COc1ccc(-c2c[nH]c(C(=O)O)c2-c2cc(OC)c3c(c2OC)OCO3)cc1	105% (inactive)
O=c1c2cc(F)ccc2sc2c(N3CCNCC3)nc3ccccc3c12	-52% (active)
COC(=O)[C@]12CC[C@@H](C)[C@H](C)[C@@H]1C1=CC[C@@H]3[C@@]4(C)C[C@@H](OC(C)=O)[C@H](O)[C@@](C)(CO)[C@@H]4[C@H](O)C[C@@]3(C)[C@]1(C)CC2	-56.6% (active)
Cc1ccccc1N1C(=O)c2cc(S(N)(=O)=O)c(Cl)cc2NC1C (stereo not given)	87.9% (inactive)
CCOc1ccc(S(=O)(=O)Nc2ccc3c(c2)N(S(=O)(=O)CC)CCC3)cc1	77.1% (inactive)
CCC1N=C(N)N=C(N)N1c1ccc(Cl)cc1 (stereo not given)	75.4% (inactive)
Oc1ccc(Cc2ccc(O)c(C3CC(c4ccc(Cl)cc4)=NN3)c2)cc1C1CC(c2ccc(Cl)cc2)=NN1 (stereo not given)	-23.6% (active)
COc1ccc(/C(=C\c2ccccc2)C(=O)O)cc1OC	112% (inactive)
COc1cccc(CCC(=O)c2cc3c(N)c(C(=O)Nc4cccc(Cl)c4C)sc3nc2C)c1	0.884% (active)
Cc1cnc([C@]23CC[C@@H](C)[C@H](C)[C@H]2C2=CC[C@@H]4[C@@]5(C)Cc6c([nH]c7ccccc67)C(C)(C)[C@@H]5CC[C@@]4(C)[C@]2(C)CC3)o1	38.2% [100 µM] (inactive)
CC(=O)NC(CCc1ccc(Cl)c(Cl)c1)c1cccc(O)c(=O)c1 (stereo not given)	-16.5% (active)
COc1cnc2c(c1)C(=O)c1c-2n(CCCCl)c(=O)c2ccncc12	15.8% (inactive)
O=S(=O)(NCCCNc1cc(-c2cn(-c3ccccc3)nc2-c2cccc(O)c2)ccn1)c1ccc(C(F)(F)F)cc1	25% (inactive)
CSc1nc(CC(C)C)c(C#N)c(=O)n1C	78.7% (inactive)
CCN(CC)CCOC(=O)C(c1ccccc1)(c1ccccc1)C(C)C	91.8% (inactive)
O=c1cc(-c2ccccc2)nc(SCc2nc3cc(Cl)c(Cl)cc3[nH]2)[nH]1	101% (inactive)
COc1ccc(Nc2nc(N)nc3c(=O)[nH]ccc23)cc1	96.1% (inactive)
C[C@@H]1CC[C@@H]2[C@@H]1[C@H](OC(=O)/C=C/c1ccccc1)[C@]1(c3ccccc3)C[C@@H](OC(=O)CO)[C@@]2(C)O1	105% (inactive)
Oc1ccc(N=Nc2nccs2)c(O)c1	5.98% (active)
CCOC(=O)c1cnn(CC(C)O)c1NC(=O)NCc1cccc(F)c1 (stereo not given)	90.5% (inactive)
